Compound activity (PubChem)
Rows were chosen to be rich in hits. Some 2.9% of all compounds tested hit in one or more screens of this group.
ZTA DNA inh – blocks Epstein-Barr virus ZTA, an EBNA-1 counter-screen; P03206; ZTA-DNA binding, fluorescence polarization; inhibition, % at 11 µM; 0.15% of 320,000 active; in the data active = inhibition above about 33%
Target sequence (P03206 whole entry, looked up): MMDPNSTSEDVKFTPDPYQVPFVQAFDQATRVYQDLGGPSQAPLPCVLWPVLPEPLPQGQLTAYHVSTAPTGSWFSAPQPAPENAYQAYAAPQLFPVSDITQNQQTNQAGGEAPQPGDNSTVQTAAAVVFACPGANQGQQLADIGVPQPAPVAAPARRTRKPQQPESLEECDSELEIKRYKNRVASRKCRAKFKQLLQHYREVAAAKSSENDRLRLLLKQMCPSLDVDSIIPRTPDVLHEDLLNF
PAFAH1B3 inh – blocks human PAF acetylhydrolase 1B catalytic subunit 3. 0.28% of 340,000 active. recombinant PAFAH1B3, FP-rhodamine probe, fluorescence polarization. inhibition, % at 3.39 µM. AID 492972. Q15102;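 active = inhibition above the screen-wide average of all tested compounds plus 3 SD, cut at about 25% in these data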;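 note: 0% = enzyme with DMSO only and 100% = wells lacking PAFAH1B3 protein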
rCAG binder – molecules binding r(CAG) RNA repeats | r(CAG) RNA repeat, TO-PRO-1 dye displacement fluorescence | inhibition, % at 3 µM | 1.3% of 370,000 active;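 active = inhibition above the plate cutoff, the mean of all test compounds on that plate plus 3 SD, cut at about 35% in these data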;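 note: 0% = DMSO alone and 100% = 100 µM mitoxantrone as full dye displacement; higher means more dye released from RNA so lower well fluorescence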
EBNA-1 inhibitor – blocks EBNA-1 binding to DNA; AID 1950; inhibition, % at 14.8 µM; 0.34% of 300,000 active; EBNA-1 DNA binding, fluorescence polarization; in the data active = inhibition above about 28%
PAFAH2 inh – inhibitors of human PAFAH2 | Q99487 | recombinant PAFAH2, FP-rhodamine activity probe, fluorescence polarization | inhibition, % at 3.39 µM | 0.99% of 340,000 active;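 active = inhibition above the mean over all tested compounds plus 3 SD, cut at about 30% in these data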;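 note: inhibitors block probe labeling of enzyme so polarization drops; 0% = enzyme with DMSO and 100% = wells lacking PAFAH2 protein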
PAFAH1B2 FP inh – inhibitors of human PAFAH1B2 | P68402 | recombinant PAFAH1B2, FP-rhodamine activity probe, fluorescence polarization | inhibition, % at 3.39 µM | 1.2% of 340,000 active | AID 492953;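 active = inhibition above the mean of all tested compounds plus 3 SD, cut at about 24% in these data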;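 note: 0% = enzyme with DMSO and 100% = wells lacking PAFAH1B2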
Target sequence (P68402 whole entry, looked up): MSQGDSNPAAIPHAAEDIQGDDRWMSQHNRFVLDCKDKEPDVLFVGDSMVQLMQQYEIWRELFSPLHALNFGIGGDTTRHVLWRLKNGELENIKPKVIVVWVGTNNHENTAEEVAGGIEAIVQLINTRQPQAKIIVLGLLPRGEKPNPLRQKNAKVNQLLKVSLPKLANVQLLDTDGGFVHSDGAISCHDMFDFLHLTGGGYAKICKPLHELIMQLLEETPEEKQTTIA
rCAG bind conf – r(CAG) RNA repeat binding, confirmation; TO-PRO-1 dye displacement fluorescence; inhibition, % at 3 µM; AID 652065; 70% of 4,300 active; shares compounds with rCAG binder;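 active = inhibition above a per-plate cutoff, the mean inhibition of sample wells plus 3 SD, cut at about 35% in these data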;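 note: loss of TO-PRO-1 fluorescence as compound displaces dye from 1x1 AA loop RNA; 0% = DMSO only wells and 100% = 100 µM mitoxantrone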
DNA CAG counter – DNA CAG dye complex inhibition counter-screen; d(CAG) DNA oligo TO-PRO-1 dye displacement, fluorescence; inhibition, % at 3 µM; shares compounds with rCAG binder; 94% of 4,300 active; AID 652068;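 active = inhibition above its plate's cutoff, the mean test-well inhibition plus 3 SD, cut at about 4.8% in these data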;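 note: 0% = DNA dye mix with DMSO and 100% = 100 µM mitoxantrone; hits displace the dye from DNA and so lower well fluorescence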
Numbers without * were called inactive; / = no result given.

SMILES	ZTA DNA inh	PAFAH1B3 inh	rCAG binder	EBNA-1 inhibitor	PAFAH2 inh	PAFAH1B2 FP inh	rCAG bind conf	DNA CAG counter
COc1ccc(CN2C(=O)CSCC2(C)C(=O)Nc2ccc3c(c2)OCCO3)cc1 (stereo not drawn)	/	/	5	/	/	/	/	/
O=C(Nc1ccccc1C(=O)O)c1cc(S(=O)(=O)Nc2cccc(F)c2)ccc1Cl	-4	1	45*	13	-8	4	30	9.3*
c1ccc(CSc2nnc(Cc3ccccc3)o2)cc1	-30	12	-5	-6	-3	4	/	/
O=S(=O)(Nc1nc(-c2ccccc2)cs1)c1cccc(C(F)(F)F)c1	-6	1	78*	5	6	8	57*	22*
Nc1c(C(=O)Nc2ccc(S(=O)(=O)N3CCCC3)cc2)sc2nc3cc4c(cc3cc12)CCC4	-6	-1	38*	-20	-3	2	31	16*
CSc1ccc(/C=C2\C(=N)N3N=C(CC(=O)N4CCOCC4)SC3=NC2=O)cc1	14	2	14	5	7	-5	/	/
COc1ccc(C(=O)N/N=C(\C)c2ccc3c(c2)C2C=CCC2C(c2ccccc2)N3)cc1 (stereo not drawn)	-4	1	/	1	8	-3	/	/
COc1ccc(CC(=O)NCC2CCCCC2)cc1OC	-9	6	-6	-1	-5	1	/	/
COc1ccc(N=C2SC(C(=O)Nc3ccc(C(=O)O)cc3)CC(=O)N2Cc2cccs2)cc1 (stereo not drawn)	14	9	61*	6	-3	-1	60*	20*
O=C(O)COc1ccccc1-c1ccccc1	7	1	-1	-2	3	16	/	/
O=[N+]([O-])c1ccc(O)c(/C=N/n2c(CO)nc3ccccc32)c1	5	10	5	-7	5	9	/	/
Cc1nn(-c2ccccc2)c2sc(C(=O)N3CCN(Cc4ccccc4)CC3)cc12	/	/	5	/	/	/	/	/
CC1(C(=O)NS(=O)(=O)c2ccc(Cl)cc2)CCN1C(=O)C1(c2ccc(Cl)cc2)CC1 (stereo not drawn)	/	/	46*	/	/	/	39*	8.7*
O=C(CSC1=NS(=O)(=O)c2cc(Cl)ccc2N1)Nc1ccccc1F	21	11	59*	2	10	5	35	6.8*
CCCCNC(=O)c1onc(CSc2cccc(OCC)c2)c1C(=O)O	6	3	45*	12	6	9	20	1
O=C(Nc1ccc(C(=O)O)cc1)/C(=C\c1ccc2c(c1)OCO2)NC(=O)c1ccc(Br)cc1	-12	4	39*	0	-1	3	27	8.0*
COc1cccc(CNC(=O)CCCN2C(=O)C(c3ccccc3)Oc3cccnc32)c1OC (stereo not drawn)	-6	2	-5	-4	0	3	/	/
CCOc1ccc(N=C2SC(C(=O)Nc3ccccc3C#N)C(N)=C2C(=O)Nc2ccc(Cl)cc2)cc1 (stereo not drawn)	-8	6	39*	-6	-29	-4	28	17*
Cc1ccc(NC(=O)CN2C(=O)N/C(=C/c3ccco3)C2=O)cc1	17	9	21	1	-1	2	/	/
COc1cccc(NC(=O)CSc2nc3c(oc4ccccc43)c(=O)[nH]2)c1	-12	11	54*	7	1	-2	45*	15*
Oc1ccc(/C=N/N(c2ccccc2)c2ccccc2)c(O)c1O	-4	-5	43*	-7	9	4	52*	28*
COc1ccc(NC(=O)c2cc3ccccc3cc2O)cc1	12	11	46*	18	8	2	39*	16*
Cc1cc(C)cc(OCC(C)CN2CCC(C(O)(c3ccccc3)c3ccccc3)CC2)c1 (stereo not drawn)	/	/	3	/	/	/	/	/
CC(C)N1C(=O)S/C(=C/c2ccccc2OCc2ccc(C(=O)O)cc2)C1=O	16	2	55*	3	-5	8	56*	17*
O=C(COC(=O)c1ccc(S(=O)(=O)NCc2ccco2)cc1)NCC1CCCCC1	8	4	0	-1	1	5	/	/
SMILES	ZTA DNA inh	PAFAH1B3 inh	rCAG binder	EBNA-1 inhibitor	PAFAH2 inh	PAFAH1B2 FP inh	rCAG bind conf	DNA CAG counter
CCc1ccc(NC(=O)C(C)OC(=O)c2ccc(NS(=O)(=O)c3ccc(C)c([N+](=O)[O-])c3)cc2)cc1 (stereo not drawn)	11	-12	85*	7	1	-1	82*	48*
Cc1csc(NC(=O)COCC(=O)O)c1-c1nc2ccccc2s1	-4	/	55*	-4	/	/	43*	9.7*
Fc1cccc(Cc2c(-c3ccc(Cl)cc3)nc3ccc(Br)cn23)c1	/	/	49*	/	/	/	14	4.6*
Cc1[nH][nH]c(=O)c1C(c1ccc(-c2cccc(C(=O)O)c2)o1)c1c(C)[nH][nH]c1=O	18	9	3	-11	4	9	/	/
CCOC(=O)CC[C@@H]1CC[C@]2(CCCN(Cc3cccs3)C2)O1	/	/	-3	/	/	/	/	/
C[C@@H]1COc2cc(Br)ccc2S(=O)(=O)N1Cc1cn(Cc2ccc(C(F)(F)F)cc2)nn1	/	/	0	/	/	/	/	/
COc1cc(OC)cc(C(=O)Nc2ccc(S(=O)(=O)Nc3cnc4ccccc4n3)cc2)c1	4	/	64*	2	/	/	59*	15*
Cc1ccc(NS(=O)(=O)c2ccc(Cl)c(C(=O)Nc3ccccc3-c3nc4ccccc4[nH]3)c2)cc1C	7	-112	47*	20	-61	-51	42*	24*
COc1ccc(C(=O)CSc2nnc(-c3cccnc3)n2-c2ccccc2)cc1	/	/	2	/	/	/	/	/
Nc1nc2c(c(=O)[nH]1)C(c1ccccc1)C1=C(N2)c2ccccc2C1=O (stereo not drawn)	-1	-5	62*	-8	18	3	32	27*
CCCCCCCCN1C(=O)[C@@H](CC(=O)NCc2ccccc2)C[C@@]2(C(=O)OC)C1=C[C@H](C(C)C)O[C@@H]2C1CC1	/	/	11	/	/	/	/	/
C=CCN1C(=O)[C@H](CC(=O)NCCC(C)C)[C@@]2(C(=O)OCC)CCCC=C12	/	/	-2	/	/	/	/	/
O=C(CNS(=O)(=O)c1ccc(Cl)cc1)NNC(=O)c1cccnc1	-8	4	1	7	4	6	/	/
COc1cccc(CN2c3ccc(Br)cc3C(=O)CS2(=O)=O)c1	-20	2	52*	/	-12	-3	39*	16*
Cc1cccc(NC(=O)C2CCN(c3ncccn3)CC2)c1C	/	/	-2	/	/	/	/	/
CC1(C)CC(=O)C(C2C3=C(CC(C)(C)CC3=O)OC3=C2C(=O)CC(C)(C)C3)=C(O)C1	2	5	44*	5	9	2	2	1
Cc1ccc(C(=O)Nc2ccc(S(=O)(=O)Nc3cnc4ccccc4n3)cc2)cc1	6	-8	43*	4	-1	3	34	12*
